Results taken from PubChem BioAssay (NCATS).
Records with an inconclusive call do not appear. Active and inactive are the calls of the source. The call rests on the fitted dose curve; in most records, active means well fitted curve in the direction sought with a large enough effect; inconclusive means small, poorly fitted or top-dose-only effect, or another doubt; inactive means no such curve, though single readings can be large; an effect the other way counts as inactive or inconclusive.

Experiments:
[1] = Cell Viability - LYMP2-008 (AID 980); conditions: LYMP2-008 lymphoblastoid cell viability, qHTS; series mostly up to 92.2 µM; further: nearly all actives have a fitted effect of over 60% in size
How it was run: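 Luminescent ATP read-out (CellTiter-Glo, 30 min RT) after 24 hr compound exposure at 37 C of human lymphoblastoid cells in complete medium. Decrease in ATP taken as cytotoxicity; AC50 derived by standard Hill fit of qHTS concentration-response data.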

[2] = Cell Viability - LYMP2-010 (AID 981); conditions: LYMP2-010 lymphoblastoid cell viability, qHTS; series mostly up to 92.2 µM;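 further: cells exposed to compound for 24 hours at 37 °C; nearly all actives have a fitted effect of over 55% in size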
How it was run: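 qHTS cytotoxicity, 1536-well: 2500 cells/well, 5 hr settle, 24 hr compound at 37 C, CellTiter-Glo 30 min RT, luminescence read. Decrease in ATP = toxicity; AC50 via standard Hill equation. Positive control tetraoctylammonium bromide.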

[3] = Cell Viability - LYMP2-012 (AID 982); conditions: LYMP2-012 lymphoblastoid cell viability qHTS; series mostly up to 92.2 µM;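 further: cellular ATP by luciferase luminescence where a drop means cytotoxicity; cells exposed to compound for one day before reading; nearly all actives have a fitted effect of over 55% in size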
[4] = Cell Viability - LYMP2-014 (AID 983); conditions: LYMP2-014 lymphoblastoid cells, viability qHTS; series mostly up to 92.2 µM; further: nearly all actives have a fitted effect of over 50% in size
How it was run: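 2500 cells/well, 5 hr 37 C; cpd 24 hr 37 C, complete medium; CellTiter-Glo 30 min RT, luminescence; ATP loss = toxicity; AC50 via Hill eqn; tetraoctylammonium bromide positive control.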

[5] = Cell Viability - LYMP2-016 (AID 984); conditions: LYMP2-016 lymphoblastoid cell viability, qHTS; series mostly up to 92.2 µM;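 further: cells exposed to compound for 24 hours at 37 °C; nearly all actives have a fitted effect of over 55% in size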
How it was run: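 Human lymphoblastoid LYMP2-016 cells, 2500 per well, treated with compounds for 24 h at 37 C. Viability read as intracellular ATP by CellTiter-Glo luminescence after 30 min at room temperature; AC50 from Hill fits of concentration-response.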

[6] = Cell Viability - LYMP2-018 (AID 985); conditions: LYMP2-018 lymphoblastoid cells, viability (qHTS); series mostly up to 92.2 µM; further: nearly all actives have a fitted effect of over 50% in size
How it was run: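 2500 cells/well; 5 hr 37 C; cmpd 24 hr 37 C, complete medium; CellTiter-Glo 30 min RT; luminescence. Tetraoctylammonium bromide positive control. AC50 via Hill fit.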

[7] = Cell Viability - LYMP2-020 (AID 986); conditions: series mostly up to 92.2 µM; further: nearly all actives have a fitted effect of over 55% in size
How it was run: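 qHTS, 2500 cells/well; 5 hr then 24 hr compound exposure, 37 C; CellTiter-Glo luminescence after 30 min RT; ATP decrease taken as cytotoxicity; AC50 via Hill equation; tetraoctylammonium bromide positive control.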

[8] = Cell Viability - LYMP2-022 (AID 987); conditions: LYMP2-022 lymphoblastoid cell viability; series mostly up to 92.2 µM; further: nearly all actives have a fitted effect of over 55% in size
How it was run: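 Luminescent ATP read-out (CellTiter-Glo, 30 min, RT) after 24 hr, 37 C compound exposure of 2500 human lymphoblastoid cells/well in complete medium. Cytotoxicity taken as concentration-dependent ATP loss; AC50 from standard Hill equation.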

[9] = Cell Viability - LYMP2-024 (AID 988); conditions: LYMP2-024 lymphoblastoid cell viability; series mostly up to 92.2 µM; further: nearly all actives have a fitted effect of over 60% in size
How it was run: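 ATP-based luminescence (CellTiter-Glo, 30 min RT) after 24 h compound exposure at 37 C of 2500 lymphoblastoid cells/well; decrease in ATP taken as cytotoxicity. qHTS concentration-response fitted to standard Hill equation for AC50.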

[10] = Cell Viability - LYMP2-026 (AID 989); conditions: LYMP2-026 lymphoblastoid cell viability, qHTS; series mostly up to 92.2 µM; further: nearly all actives have a fitted effect of over 50% in size
How it was run: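 qHTS cytotoxicity: 2500 cells/well, 5 hr 37 C, compound 24 hr 37 C, CellTiter-Glo 30 min RT, luminescence. Tetraoctylammonium bromide positive control. AC50 via standard Hill fit.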

[11] = Cell Viability - LYMP1-002 - Assay at 24 hr (AID 993); conditions: LYMP1-002 lymphoblastoid cells viability; series mostly up to 92.2 µM
How it was run: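 CellTiter-Glo luminescence (intracellular ATP) after 24 h compound exposure, 37 C, in LYMP1-002 human lymphoblastoid cells; decreased ATP taken as cytotoxicity. AC50 from standard Hill fit of concentration-response curves.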

[12] = Cell Viability - LYMP1-002 - Assay at 40 hr (AID 994); conditions: LYMP1-002 lymphoblastoid cell viability; series mostly up to 92.2 µM; further: nearly all actives have a fitted effect of over 60% in size
How it was run: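 qHTS cytotoxicity; 2500 cells/well, 5 hr 37 C settle, compound 40 hr 37 C. CellTiter-Glo, 30 min RT, luminescence (ATP). Concentration-response, Hill fit → AC50. Pos. ctrl tetraoctylammonium bromide.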

[13] = molecular target: ATP-dependent 6-phosphofructokinase (Trypanosoma brucei brucei) (UniProt O15648); test: qHTS Assay to Find Inhibitors of T. brucei phosphofructokinase: hit validation (AID 492961); further: potency means the concentration at half of the fitted maximal effect; conditions: T. brucei PFK, ADP-Glo luminescence; series mostly up to 51.4 µM
ATP-dependent 6-phosphofructokinase (Trypanosoma brucei brucei), sequence (O15648 whole entry, looked up): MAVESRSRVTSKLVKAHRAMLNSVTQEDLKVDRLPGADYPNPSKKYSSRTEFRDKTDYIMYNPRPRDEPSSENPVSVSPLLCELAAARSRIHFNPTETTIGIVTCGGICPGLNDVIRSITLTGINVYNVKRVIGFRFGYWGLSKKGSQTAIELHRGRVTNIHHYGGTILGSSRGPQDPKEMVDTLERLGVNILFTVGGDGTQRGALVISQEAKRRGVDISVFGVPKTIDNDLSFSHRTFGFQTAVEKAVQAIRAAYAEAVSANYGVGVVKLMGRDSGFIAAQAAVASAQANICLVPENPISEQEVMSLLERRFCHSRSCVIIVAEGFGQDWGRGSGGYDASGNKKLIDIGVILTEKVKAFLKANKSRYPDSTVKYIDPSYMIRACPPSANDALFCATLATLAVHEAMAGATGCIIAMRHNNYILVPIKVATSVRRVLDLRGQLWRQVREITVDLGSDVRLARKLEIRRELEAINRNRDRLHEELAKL
How it was run: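 Inhibition of parasite PFK is measured as reduced ADP formation, quantified via luciferase after ATP depletion. Assay used 0.1 mM ATP, 0.5 mM F6P, 1.25 nM enzyme, 45 min incubation.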

CP247 = test: qHTS profiling for inhibitors of Plasmodium falciparum proliferation (AID 504749); further: nearly all actives have a fitted effect of over 60% in size; further: potency means the concentration at half of the fitted maximal effect; conditions: P. falciparum in erythrocytes, SYBR Green DNA, 72 h; series mostly up to 28.7 µM
How it was run: (§1)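 SYBR Green fluorescence (ex 485 nm, em 535 nm) reports parasite DNA after 72 h compound exposure of infected red cells at 0.3% parasitemia, 2.5% hematocrit; signal normalized to 0.29 uM artemisinin and vehicle wells.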

CP286 = test: as above; conditions: P. falciparum in erythrocytes, SYBR Green DNA, 72 h; series mostly up to 28.7 µM
How it was run: as §1

DFO2036 = test: as above; conditions: P. falciparum in erythrocytes, SYBR Green DNA, 72 h; series mostly up to 28.7 µM
How it was run: as §1

GB4 = test: as above; conditions: P. falciparum in erythrocytes, SYBR Green DNA, 72 h; series mostly up to 28.7 µM
How it was run: as §1

HB3 = test: as above; conditions: P. falciparum in erythrocytes, SYBR Green DNA, 72 h; series mostly up to 28.7 µM
How it was run: as §1

TAB109 = test: as above; conditions: P. falciparum in erythrocytes, SYBR Green DNA, 72 h; series mostly up to 28.7 µM
How it was run: as §1

W2 = test: as above; conditions: P. falciparum in erythrocytes, SYBR Green DNA, 72 h; series mostly up to 28.7 µM
How it was run: as §1

Measured: Potency

COC(=O)c1ccccc1C(=O)OC
inactive: [1] | [2] | [3] | [4] | [5] | [6] | [7] | [8] | [9] | [10] | [11] | [12]

Oc1cc[c]([Hg][Cl])cc1
active: [13] 2.82 µM | CP247 5.01 µM | CP286 10 µM | DFO2036 8.91 µM | GB4 6.75 µM | HB3 11.2 µM | TAB109 7.08 µM | W2 5.36 µM

CCOc1cc(C=O)ccc1O
inactive: [1] | [2] | [3] | [4] | [5] | [6] | [7] | [8] | [9] | [10] | [11] | [12]

C[N+](C)(C)CC(=O)[O-]
inactive: [13] | CP247 | CP286 | DFO2036 | GB4 | HB3 | TAB109 | W2
